Consider nine compounds from PubChem BioAssay (NCI).

Some test systems named below: SR leukemia; RPMI-8226 leukemia; OVCAR-8 ovarian; OVCAR-5 ovarian; OVCAR-4 ovarian; SK-OV-3 ovarian; IGROV1 ovarian; HS 578T breast; NCI/ADR-RES ovarian; T-47D breast; BT-549 breast; MDA-MB-435 melanoma; SW-620 colon; MCF7 breast; HCT-116 colon; HCC-2998 colon; KM12 colon.
Holding throughout (assay): NCI-60 one-dose screen, 48 h (100 = growth as untreated, 0 = no growth, -100 = all killed)
Holding throughout (conditions): 10 µM unless noted

About 83,000 compounds went through this panel and 20% of them were active in at least one assay; those are over-represented in the sample as a whole.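 Cells were grown in 96-well plates and exposed to the test compound at a single concentration for 48 hours; results are reported as percent growth, with values below 10 considered active.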 Values without a mark were called inactive. Calls of active or inactive are those of the source.

As for `CCC(CC)n1c(=O)c(SC2=NC3C(NN2)N(CC)C(=O)N3CC)c(C(=O)O)c2ccccc21` (stereo not drawn), the growth was 14.4% in the test on SR leukemia; 14.4% with RPMI-8226 leukemia; 8.01% (active) with OVCAR-8 ovarian; 37.3% in the test with OVCAR-5 ovarian; 65% with OVCAR-4 ovarian; 40.6% in the test on SK-OV-3 ovarian. Further, the growth is 32.6% in the test on IGROV1 ovarian; 19.3% in the test with HS 578T breast; 20.4% in the test on NCI/ADR-RES ovarian; 68.4% in the test with T-47D breast; -21.6% (active) with BT-549 breast; 0.0073% (active) in the test on MDA-MB-435 melanoma. Besides, the growth was 21.7% in the test on SW-620 colon; 17.4% in the test on MCF7 breast; 6.91% (active) in the test on HCT-116 colon; 24% with HCC-2998 colon; 20.7% with KM12 colon.
On to `COc1ccc(-c2nc3cc(Cl)c(Cl)cc3n2CC(=O)N=Nc2c(O)[nH]c3ccc(Br)cc23)cc1`, for which the growth in the test on SR leukemia was 36.4%; in the test with RPMI-8226 leukemia, 31.8%; in the test on OVCAR-8 ovarian it was 12%; in the test on OVCAR-5 ovarian, -5.99% (active); in the test on OVCAR-4 ovarian it was -43.9% (active); with SK-OV-3 ovarian it was 13.5%. For the same compound, the growth in the test on IGROV1 ovarian was -37.9% (active); with HS 578T breast, -8.55% (active); in the test on NCI/ADR-RES ovarian, -1.87% (active); in the test with T-47D breast it was -52.7% (active); in the test on BT-549 breast, 3.05% (active); in the test on MDA-MB-435 melanoma it was -59.1% (active). Moreover, the growth is -54.6% (active) in the test with SW-620 colon; -11.6% (active) with MCF7 breast; -31.5% (active) in the test on HCT-116 colon; -25.9% (active) in the test on HCC-2998 colon; 5.77% (active) in the test on KM12 colon.
For the compound `CS(=O)(=O)c1nccc(-c2c(-c3ccc(F)c(OCCc4ccc(F)cc4)c3)nc3sccn23)n1`, the growth in the test on SR leukemia was 0.201% (active); with RPMI-8226 leukemia, -43.2% (active); in the test with OVCAR-8 ovarian, 69.8%; with OVCAR-5 ovarian, 93.2%; with OVCAR-4 ovarian, 51.2%; with SK-OV-3 ovarian, 84.5%. The growth in the test on IGROV1 ovarian is -64.9% (active); in the test with HS 578T breast, 35.5%; with NCI/ADR-RES ovarian, 81.3%; in the test with T-47D breast, -75.5% (active); in the test with BT-549 breast, 57.2%; in the test on MDA-MB-435 melanoma it was 87.2%. In addition, the growth in the test with SW-620 colon is 67.1%; in the test on MCF7 breast, -61% (active); with HCT-116 colon it was 47.6%; in the test with HCC-2998 colon it was -91% (active); with KM12 colon it was -42.9% (active).
In the case of `CCCCCc1ccc(S(=O)(=O)N(C(C)=O)c2cccc(-c3csc(N(CCN4CCN(C)CC4)C(C)=O)n3)c2)cc1`, the growth with SR leukemia was -17.7% (active); in the test with RPMI-8226 leukemia, -27.8% (active); in the test on OVCAR-8 ovarian, 60.7%; with OVCAR-5 ovarian it was 92.2%; in the test on OVCAR-4 ovarian it was 47.1%; with SK-OV-3 ovarian it was 100%. Moreover, the growth in the test with IGROV1 ovarian was 46.8%; in the test on HS 578T breast, 72.8%; in the test on NCI/ADR-RES ovarian, 48.3%; with T-47D breast, 50.4%; in the test with BT-549 breast, 91.3%; in the test with MDA-MB-435 melanoma, -73% (active). For the same compound, the growth in the test with SW-620 colon was -26.5% (active); in the test on MCF7 breast it was -66.2% (active); with HCT-116 colon, -66.2% (active); in the test with HCC-2998 colon, -81.2% (active); in the test on KM12 colon, 27.4%.
As to `Cc1nc(-c2cc3ccccc3c(N3CCN(C)CC3)n2)cs1`, the growth in the test with SR leukemia was 102%; with RPMI-8226 leukemia, 99.2%; in the test on OVCAR-8 ovarian, 98.8%; in the test with OVCAR-5 ovarian, 104%; in the test with OVCAR-4 ovarian it was 102%; in the test with SK-OV-3 ovarian, 97.1%. In addition, the growth was 97.3% in the test on IGROV1 ovarian; 85.5% in the test with HS 578T breast; 94.3% with NCI/ADR-RES ovarian; 84.3% with T-47D breast; 97.5% in the test with BT-549 breast; 99.9% in the test with MDA-MB-435 melanoma. The growth in the test with SW-620 colon is 98.6%; in the test on MCF7 breast, 92.7%; in the test on HCT-116 colon, 93%; in the test with HCC-2998 colon, 95.3%; with KM12 colon, 103%.
For the compound `Cc1ccc(/C=C/c2nn3c(-c4ccco4)nnc3s2)cc1`, the growth was 77.3% with SR leukemia; 95.4% with RPMI-8226 leukemia; 100% in the test with OVCAR-8 ovarian; 100% in the test on OVCAR-5 ovarian; 102% in the test with OVCAR-4 ovarian; 115% in the test with SK-OV-3 ovarian. The growth is 107% in the test with IGROV1 ovarian; 116% with HS 578T breast; 104% in the test with NCI/ADR-RES ovarian; 92.9% in the test with T-47D breast; 99.2% in the test with BT-549 breast; 97.1% with MDA-MB-435 melanoma. For the same compound, the growth with SW-620 colon was 102%; in the test on MCF7 breast, 89.5%; in the test with HCT-116 colon, 112%; in the test on HCC-2998 colon it was 114%; with KM12 colon it was 103%.
Consider `O=C(/C=C/Nc1ccc(S(=O)(=O)O)cc1)c1ccc(F)cc1`, for which the growth in the test with SR leukemia was 90.8%; in the test on RPMI-8226 leukemia it was 95.9%; in the test with OVCAR-8 ovarian it was 99.5%; with OVCAR-5 ovarian, 103%; in the test on OVCAR-4 ovarian it was 105%; in the test on SK-OV-3 ovarian, 117%. Further, the growth with IGROV1 ovarian was 109%; in the test on HS 578T breast, 97.3%; in the test on NCI/ADR-RES ovarian it was 97.3%; with T-47D breast, 99.4%; in the test on BT-549 breast, 119%; in the test with MDA-MB-435 melanoma, 100%. The growth with SW-620 colon was 94.8%; in the test with MCF7 breast it was 90%; in the test on HCT-116 colon, 107%; in the test on HCC-2998 colon, 106%; in the test with KM12 colon it was 104%.
On to `CC(C)SC1=NC(=C(C(=N1)NC2=ClC=CC=C2)C#N)C3=CC=CC=C3`, for which the growth with SR leukemia was 69.3%; in the test with RPMI-8226 leukemia it was 88.2%; with OVCAR-8 ovarian, 46.8%; in the test with OVCAR-5 ovarian, 80.3%; in the test on OVCAR-4 ovarian, -4.9% (active); in the test with SK-OV-3 ovarian it was 88.5%. Further, the growth in the test with IGROV1 ovarian was -5.3% (active); in the test on HS 578T breast, 65.4%; with NCI/ADR-RES ovarian it was 52.7%; with T-47D breast it was 55%; in the test on BT-549 breast it was 110%; with MDA-MB-435 melanoma, 62.3%. Moreover, the growth in the test on SW-620 colon was 50.5%; in the test on MCF7 breast, 39.9%; in the test with HCT-116 colon it was 27.9%; in the test on HCC-2998 colon, 84.1%; in the test on KM12 colon, 79.3%.
For the compound `CS(=O)c1nccc(-c2c(-c3ccc(F)c(OCc4ccc(F)cc4)c3)nc3sccn23)n1` (stereo not drawn), the growth was -22.2% (active) with SR leukemia; 20.2% with RPMI-8226 leukemia; 89.1% in the test with OVCAR-8 ovarian; 100% with OVCAR-5 ovarian; 101% in the test on OVCAR-4 ovarian; 115% in the test on SK-OV-3 ovarian. Moreover, the growth in the test with IGROV1 ovarian is 17.7%; with HS 578T breast, 98.4%; in the test on NCI/ADR-RES ovarian, 107%; with T-47D breast, -37.3% (active); in the test with BT-549 breast, 102%; in the test on MDA-MB-435 melanoma, 100%. Also, the growth is 73% in the test with SW-620 colon; -50.1% (active) in the test on MCF7 breast; 19.7% in the test with HCT-116 colon; 10.2% in the test with HCC-2998 colon; 54.5% in the test on KM12 colon.
